Molecules are shown by their SMILES. Activity calls are given as the source filed them. Unless noted, how the calls were made is not given here.

Here are results for 19 compounds from PubChem BioAssay.

Test [1] in a line: kinase inhibitors against Plasmodium liver-stage infection, cell-based, known kinase inhibitor set, luminescence, hepatoma host viability (AID 624392).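 Further: infected cells incubated roughly two days before readout.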 The settings on record: Plasmodium liver stage in hepatoma cells, luciferase luminescence, concentration not given here; liver cell % of control: measured here: host liver cell viability; parasite % of control: stronger effect = lower value.

The nature of test [2]: modulators of glucocorticoid suppression of NF-kB, cell-based, luciferase, IL-1B stimulus, dexamethasone (AID 624486).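 On percent of negative control (+Dex): 100% = mean signal of vehicle control wells on the plate.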 The settings on record: NF-kB luciferase reporter, IL-1B + dexamethasone, luminescence; percent of negative control (+Dex): actives lie on both sides, concentration not given here; z-score: measured here: IL-1B alone, no Dex. For orientation: In a reporter assay the amount or activity of a reporter protein is the signal.

Test [3] addresses Cellular tumor antigen p53 (Homo sapiens) (UniProt P04637). In words: kinase inhibitors altering GFP-p53 stability in HPV16-positive cells, imaging, known kinase inhibitor set, EGFP/DsRed ratio (AID 1053116).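 Further: cells exposed to compounds for 24 h at 37 °C before reading.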 Particulars: stronger effect = higher value; EGFP object count: measured here: GFP-p53 positive objects count.
Test [4] can be described thus: IRF3 reporter activation in THP-1 macrophages, cell-based, PMA-stimulated THP-1, luminescence (AID 1053176). Particulars: PMA-differentiated THP-1, IRF3 reporter luminescence; stronger effect = higher value.
A short description of test [5]: kinase inhibitors altering Pseudomonas killing of worms, whole organism (AID 651566).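 Further: tested at 14 µM; sign flipped so higher z means a lower ratio.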 The settings on record: C. elegans killed by P. aeruginosa, survival ratio.
A short description of test [6]: activators of macrophage pro-inflammatory response, cell-based, murine, luminescence (AID 652131). The settings on record: murine macrophage pro-inflammatory reporter, stronger effect = higher value.
Test [7] is described as follows: survival rescue of mitochondrial mutant cells in low glucose, primary screen, MELAS cybrids, Rieske KO mouse fibroblasts, CellTiter-Glo (AID 1508586;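 active means mean z-score across replicates of 1.96 or higher in either the MELAS or the Rieske mutant cell line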;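 further: z relative to plate mean and SD of compound and empty wells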). For orientation: Cellular ATP, detected with luciferase, serves as a proxy for viable cell number.
The mark [8] stands for this setting: MELAS cybrid survival, CellTiter-Glo 48 h, stronger effect = higher value.
Where [9] appears, read: Rieske KO mouse fibroblast survival, CellTiter-Glo 72 h.

Cellular tumor antigen p53 (Homo sapiens), sequence (P04637 whole entry, looked up): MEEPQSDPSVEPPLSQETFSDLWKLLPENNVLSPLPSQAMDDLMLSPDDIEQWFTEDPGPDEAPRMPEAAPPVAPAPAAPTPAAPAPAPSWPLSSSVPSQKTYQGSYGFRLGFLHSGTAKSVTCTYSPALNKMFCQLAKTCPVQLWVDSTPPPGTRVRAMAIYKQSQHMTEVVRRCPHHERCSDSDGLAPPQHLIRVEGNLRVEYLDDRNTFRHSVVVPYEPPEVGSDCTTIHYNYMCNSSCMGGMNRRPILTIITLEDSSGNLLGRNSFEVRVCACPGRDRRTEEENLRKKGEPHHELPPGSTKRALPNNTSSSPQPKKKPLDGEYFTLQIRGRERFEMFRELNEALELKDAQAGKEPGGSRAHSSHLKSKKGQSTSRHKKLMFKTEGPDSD

In the case of `Cn1cc(C2=C(Nc3ccccc3)C(=O)NC2=O)c2ccccc21`, in test [1], the liver cell % of control came to 106% and the parasite % of control is 67.5% (inactive). In addition, in test [2], the percent of negative control (+Dex) is 106% (inactive) and the z-score turned out to be 0.495. Further, in test [3], the EGFP object count worked out at 7 and the EGFP/DsRed ratio is 0.118 (inactive). The fraction signal in test [4] was -0.007 (inactive).
On to `Cn1cc(C2=C(c3cccc(N)c3)C(=O)NC2=O)c2ccccc21`, for which, in test [1], the liver cell % of control was determined as 102% and the parasite % of control was 14.9% (inactive). For the same compound, in test [2], the percent of negative control (+Dex) was 124% (active) and the z-score was -1.23. Also, in test [3], the EGFP object count came to 23.5 and the EGFP/DsRed ratio is 0.303 (inactive). Further, the fraction signal in test [4] is -0.005 (inactive).
Turning to `Cn1cc(C2=C(c3ccsc3)C(=O)NC2=O)c2ccccc21`, in test [1], the liver cell % of control turned out to be 108% and the parasite % of control is 30% (inactive). Further, in test [2], the percent of negative control (+Dex) was 92.5% (inactive) and the z-score was -0.045. Besides, in test [3], the EGFP object count was found to be 3.5 and the EGFP/DsRed ratio is 0.27 (inactive). In addition, the fraction signal in test [4] was -0.0155 (inactive).
On to `COc1ccc(O)c(C(=O)c2ccc(C(=O)NC3CCCNCC3NC(=O)c3ccncc3)cc2)c1F` (stereo not given), for which, in test [1], the liver cell % of control is 115% and the parasite % of control was 83.5% (inactive). For the same compound, in test [2], the percent of negative control (+Dex) is 68.5% (active) and the z-score was -3.04. In addition, in test [3], the EGFP object count is 10.5 and the EGFP/DsRed ratio is 0.105 (inactive). For the same compound, in test [4], the fraction signal is 0.0035 (inactive).
With `O=C1Nc2ccc(F)c3c(OCCO)cc(-c4ccc[nH]4)c1c23`, in test [1], the liver cell % of control was 83.9% and the parasite % of control was 52.1% (inactive). In addition, in test [2], the percent of negative control (+Dex) was 105% (inactive) and the z-score turned out to be 1.54. Further, in test [3], the EGFP object count is 6 and the EGFP/DsRed ratio is 0.192 (inactive). The fraction signal in test [4] was -0.016 (inactive).
`Cc1[nH]n(-c2ccccc2)c(=O)c1C(=O)c1ccccc1`: in test [1], the liver cell % of control came to 103% and the parasite % of control was 53.4% (inactive). In test [2], the percent of negative control (+Dex) is 97% (inactive) and the z-score came to 0.12. Further, in test [3], the EGFP object count was determined as 5 and the EGFP/DsRed ratio was 0.115 (inactive). In test [4], the fraction signal was -0.0005 (inactive).
As to `Cc1cc(O)cc(C)c1/C=C/c1cncc(C(N)=O)c1`, in test [1], the liver cell % of control turned out to be 105%. For the same compound, the parasite % of control in test [1] was 146% (inactive). Further, the percent of negative control (+Dex) in test [2] is 106% (inactive). Further, the z-score is 0.29 in test [2]; -0.395 (inactive) in test [5]; 0.198 (inactive) in test [6]; -0.353 (inactive) in test [7] (setting [8]); -0.218 in test [7] (setting [9]). In addition, the EGFP object count in test [3] worked out at 4. The EGFP/DsRed ratio in test [3] is 0.013 (inactive). The fraction signal in test [4] was -0.001 (inactive).
For the compound `CC(=O)N1CCC(Nc2ncc3cc(Oc4ccc(F)cc4F)c(=O)n(C)c3n2)CC1`, in test [1], the liver cell % of control is 113% and the parasite % of control is 81.4% (inactive). Besides, in test [2], the percent of negative control (+Dex) is 102% (inactive) and the z-score is 0.13. In addition, in test [3], the EGFP object count came out at 2 and the EGFP/DsRed ratio was 0.0142 (inactive). The fraction signal in test [4] is -0.005 (inactive).
In test [1], `CCc1nccc2c1nc(-c1nonc1N)n2CC` yielded a liver cell % of control of 89.7%. Besides, in test [1], the parasite % of control was 130% (inactive). In addition, the percent of negative control (+Dex) in test [2] was 67% (inactive). Further, the z-score in test [2] was -2.37; in test [5] it was -0.475 (inactive); in test [6] it was -0.569 (inactive); in test [7] (setting [8]) it was 0.0182 (inactive); in test [7] (setting [9]), -0.326. In test [3], the EGFP object count came to 2.5. In test [3], the EGFP/DsRed ratio is 0.0232 (inactive). Moreover, the fraction signal in test [4] is 0.005 (inactive).
Consider `COc1cc[nH]c1C=C1C(=O)Nc2ccccc21`, for which, in test [1], the liver cell % of control came to 116% and the parasite % of control is 24.2% (inactive). Also, in test [2], the percent of negative control (+Dex) is 148% (active) and the z-score worked out at 6.7. In addition, in test [3], the EGFP object count stood at 6 and the EGFP/DsRed ratio is 0.263 (inactive). Besides, in test [4], the fraction signal was -0.02 (inactive).
For `CON=C(c1ccccc1)c1cnn(-c2ccccc2)c1N`, in test [1], the liver cell % of control was 121% and the parasite % of control was 79.3% (inactive). Moreover, in test [2], the percent of negative control (+Dex) was 98.5% (inactive) and the z-score turned out to be 0.245. Moreover, in test [3], the EGFP object count was 3.5 and the EGFP/DsRed ratio is 0.128 (inactive). Moreover, the fraction signal in test [4] is 0.0055 (inactive).
Take `Cn1cc(C2=C(c3cn(CCN)c4ccccc34)C(=O)NC2=O)c2ccccc21`: in test [1], the liver cell % of control turned out to be 89.8% and the parasite % of control is 29.9% (inactive). For the same compound, in test [2], the percent of negative control (+Dex) was 99% (inactive) and the z-score is 0.435. Moreover, in test [3], the EGFP object count is 14.5 and the EGFP/DsRed ratio was 0.0574 (inactive). The fraction signal in test [4] is 0.0015 (inactive).
Take `O=C1NC(=NCc2ccccn2)SC1=Cc1ccc2ncccc2c1`: in test [1], the liver cell % of control was 105% and the parasite % of control is 37.5% (inactive). Moreover, in test [2], the percent of negative control (+Dex) is 94% (inactive) and the z-score was found to be 0.165. For the same compound, in test [3], the EGFP object count came to 6.5 and the EGFP/DsRed ratio is 0.264 (inactive). For the same compound, the fraction signal in test [4] is 0.01 (inactive).
On to `CC(=O)NC(Cc1ccc(OP(=O)(O)O)cc1)C(=O)NC1CCC(=O)N2CCCC(C(=O)Nc3cccc4ccccc34)N2C1=O` (stereo not given), for which, in test [1], the liver cell % of control stood at 103% and the parasite % of control is 47% (inactive). Besides, in test [2], the percent of negative control (+Dex) is 104% (inactive) and the z-score amounted to 0.475. In addition, in test [3], the EGFP object count amounted to 6.5 and the EGFP/DsRed ratio was 0.135 (inactive). Besides, the fraction signal in test [4] was -0.007 (inactive).
Compound `CC1=C(C(=O)Nc2ccc3n[nH]c(C)c3c2)C(c2ccc(C(F)(F)F)cc2)CC(=O)N1` (stereo not given) registered a liver cell % of control in test [1] of 99.2%. In test [1], the parasite % of control is 202% (inactive). For the same compound, the percent of negative control (+Dex) in test [2] was 82.5% (inactive). Also, the z-score was -1.14 in test [2]; 0.355 (inactive) in test [5]; -0.104 (inactive) in test [6]; -0.0625 (inactive) in test [7] (setting [8]); -0.632 in test [7] (setting [9]). Further, the EGFP object count in test [3] turned out to be 2.5. The EGFP/DsRed ratio in test [3] is 0.0851 (inactive). Further, in test [4], the fraction signal is -0.006 (inactive).
`Cn1cc(C2=C(c3cn(C)c4c(N)cccc34)C(=O)NC2=O)c2ccccc21`: in test [1], the liver cell % of control came out at 92.4% and the parasite % of control was 40.1% (inactive). Moreover, in test [2], the percent of negative control (+Dex) was 108% (inactive) and the z-score is -1.47. Besides, in test [3], the EGFP object count stood at 87.5 and the EGFP/DsRed ratio is 1.36 (active). Also, in test [4], the fraction signal was -0.003 (inactive).
Consider `COc1cc(F)c(F)c(F)c1C(=O)c1cnc(NC2CCN(S(C)(=O)=O)CC2)nc1N`, for which, in test [1], the liver cell % of control is 92.2% and the parasite % of control was 450% (inactive). In test [2], the percent of negative control (+Dex) was 122% (inactive) and the z-score is 0.18. Further, in test [3], the EGFP object count came to 3 and the EGFP/DsRed ratio is 0.21 (inactive). In addition, the fraction signal in test [4] is -0.0095 (inactive).
For `CC(=C1SC(=NCc2cccs2)NC1=O)c1ccc2ncccc2c1`, in test [1], the liver cell % of control came out at 89.5% and the parasite % of control is 33.7% (inactive). For the same compound, in test [2], the percent of negative control (+Dex) is 92.5% (inactive) and the z-score is -0.085. Moreover, in test [3], the EGFP object count stood at 5 and the EGFP/DsRed ratio was 0.0357 (inactive). In addition, the fraction signal in test [4] is -0.009 (inactive).
Turning to `COc1cccc2c1c(C1=C(c3cn(C)c4ccccc34)C(=O)NC1=O)cn2C`, in test [1], the liver cell % of control stood at 85.8% and the parasite % of control was 34.6% (inactive). Moreover, in test [2], the percent of negative control (+Dex) was 103% (inactive) and the z-score amounted to 0.84. Also, in test [3], the EGFP object count amounted to 12.5 and the EGFP/DsRed ratio was 0.282 (inactive). Further, the fraction signal in test [4] is -0.0155 (inactive).
